Rows were chosen to be rich in hits. Some 7.2% of all compounds tested hit in one or more screens of this group.
Efflux pump inh – inhibitors of Candida efflux pumps in yeast, primary screen, S. cerevisiae, Nile Red, multiplex. 0.44% of 330,000 active. inhibition, % at 10 µM. S. cerevisiae Candida pump triplex. AID 485275, 2010;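 active = plate passing quality check with inhibition over a set limit, or well fluorescence over plate mean plus 4 SD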;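 note: Nile Red retained in pooled yeast measured as flow cytometry median fluorescence; 0% = buffer negative control and 100% = Enniatin B positive control; higher means more Nile Red kept so more efflux inhibition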
SUMO Mot1 rescue – yeast Mot1-301 growth rescue at high temperature, primary screen, SUMOylation pathway inhibitor project, S. cerevisiae, ATP luminescence, 38.5C. 1% of 320,000 active. AID 2716, 2010. S. cerevisiae Mot1-301 growth rescue; percent above DMSO median, 100 means doubled. growth rescue, % at 18.8 µM;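 active = every valid replicate shows activation above 250% relative to neutral control wells; inactive = the rest, any valid replicate at or below 250%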;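 note: OY570 slx delta 5 strain wells were the positive control but not used for scaling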
AHR activator – AHR activators, primary screen, cell-based, luminescence, luciferase reporter, human; AID 2796, 2010; 2.5% of 320,000 active; AHR-responsive luciferase reporter cells; Aryl hydrocarbon receptor (Homo sapiens), P35869; activation, % at 5 µM; in the data active = activation above about 47%;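 note: 0% = vehicle wells and 100% = reference agonist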
Bfl-1 A1 inh – caspase 3/7 activation in MEF A1-2A-BIM cells, primary screen, A1 inhibitor project, cell-based, luminescence, HTS; Caspase-Glo 3/7 luminescence, 3 h; percent of clofoctol response, vehicle zero; caspase activation, % (concentration not given with the values); 0.066% of 330,000 active; AID 2462, 2010;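 active = over half of replicate activation scores above 10%, or exactly half above 10 with the replicate mean above 10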
VLA-4 inh – inhibition in human VLA-4 binding assay, primary screen, VLA-4 allosteric modulator project, MLPCN library, flow cytometry, VLA-4 expressing cells; inhibition, % (about 7 µM as worked out from the volumes in the protocol); ligand binding flow cytometry; 0.2% of 330,000 active; in the data active = inhibition above about 50%
ALR H2O2 inh – inhibitors of human ALR sulfhydryl oxidase, primary screen, biochemical, H2O2 detection, HRP-luminol luminescence, single point; purified ALR, DTT oxidation; inhibition, % (test concentration not listed); 3.8% of 290,000 active; AID 485317, 2010;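 active = mean replicate inhibition above about 79%, with every replicate also reaching it, limit read from the data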
Mot1 SUMO dose – growth restoration of Mot1-301 yeast on galactose, dose response, SUMO pathway inhibitor project, whole organism, S. cerevisiae, ATP luminescence, cherry-picked samples | shares compounds with SUMO Mot1 rescue | S. cerevisiae Mot1-301 galactose growth, 24 h; -100 = growth of slx-deleted rescue strain | growth activity, percent, % at 42 µM | 2,300 tested, under 10 active;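 active = Signal drops as the depositor expects, and the fitted half-maximal dose is no more than ten times the top valid tested dose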;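 note: more negative values mean stronger growth rescue toward the control strain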
* marks the source's active call; other numbers are inactive results; nt = no result given; + = active, no number; [ ] = dose if it differs, or a comment.

SMILES	Efflux pump inh	SUMO Mot1 rescue	AHR activator	Bfl-1 A1 inh	VLA-4 inh	ALR H2O2 inh	Mot1 SUMO dose
CS(=O)(=O)N(CC(=O)N1CCCCCC1)Cc1ccc(Cl)cc1	0	589*	2	-1	-13	0	0
Nc1cccc2c1C(=O)N(c1ccccc1)C2=O	0	668*	49*	0	-11	12	0
COc1cc(CC(=O)OCC(=O)N2CC(=O)Nc3ccccc32)cc(OC)c1OC	0	-3	0	0	-2	1	nt
O=C(N/N=C/c1cc2c(cc1Cl)OCO2)c1cccc(Br)c1	0	30	32	0	2	-8	nt
c1ccc(OCCCc2nc(-c3cccnc3)no2)cc1	0	456*	-1	0	7	1	1
Cn1cc(/C=C(\NC(=O)c2ccccc2Cl)C(=O)NCCCn2ccnc2)c2ccccc21	0	-21	21	0	32	8	nt
CCCS(=O)(=O)Nc1c(C(=O)OC)[nH]c2ccccc12	-1	-3	29	2	16	16	nt
O=C(Nc1cc(F)ccc1F)C1CCCO1 (stereo not given)	-1	+	-2	1	4	-4	0
CC(Oc1ccc([N+](=O)[O-])cc1)C(=O)NCCCN1CCOCC1 (stereo not given)	0	505*	2	2	7	1	0
COc1ccc(C)cc1NC(=O)CCN1CC(C)OC(C)C1 (stereo not given)	0	6	1	0	0	-6	nt
C=CC[N+]1(CC#Cc2ccccc2)CCCC1	0	393*	-5	1	-4	0	0
CCn1cc(C(=O)OCC(=O)N(C)Cc2ccccc2)c(=O)c2ccc(C)nc21	0	13	-3	0	14	nt	nt
CCCCSc1nc2c(cc1C#N)CCC2	0	-6	1	-1	3	-33	nt
CCCCOc1ccc(C(=O)Nc2ccc(N3CCN(C)CC3)cc2)cc1	0	+	-9	1	2	4	0
COc1ccc(-c2cc(OC)c3c(C)oc(C)c3c(=O)c2)cc1OC	0	-24	3	0	-439	-1	nt
CS(=O)(=O)C1=NSC2=NC(=O)/C(=C\c3ccc(OS(=O)(=O)c4ccccc4)cc3)C(=N)N21	0	399*	2	-8	3	65	0
CCOC(=O)C1CCCN(c2c(NCCN(CC)c3ccccc3)c(=O)c2=O)C1 (stereo not given)	0	-20	3	1	32	nt	nt
CCc1c(C(=O)N2CCN(c3ccccc3F)CC2)[nH]c(C)c1C(C)=O	0	+	2	1	-12	-1	0
O=C(c1cccnc1Cl)N(Cc1ccccc1)Cc1ccccc1	0	0	2	0	-7	-3	nt
O=C(CCC(=O)OC(C(=O)c1ccccc1)c1ccccc1)Nc1ccccc1 (stereo not given)	0	415*	-1	0	-2	-4	-1[21 µM]
CC(=O)c1ccc(N=C2SCCCN2C(=O)C2CCCC2)cc1	0	398*	0	0	10	-4	0
COc1ccc(S(=O)(=O)Nc2ccc(NC(C)=O)cc2)cc1OC	0	+	4	0	6	-24	0
COc1ccc(OCC(=O)O/N=C(\N)Cc2ccc(Cl)cc2)cc1	0	+	10	-1	6	-11	0
O=CNCCCc1nc2ccccc2n1CCc1ccccc1	0	+	nt	1	8	-6	0

Bioassay records: PubChem, several laboratories
